What all share (assay): NCI-60 one-dose screen, 48 h (100 = growth as untreated, 0 = no growth, -100 = all killed)
The subject of test [1] is NCI-H23 lung. The settings on record: 10 µM unless noted.
For test [2], the system named is NCI-H226 lung. The conditions noted are these: 10 µM unless noted.
Test [3] relates to NCI-H322M lung. The conditions noted are these: 10 µM unless noted.
The test system of test [4] is HOP-62 NSCLC. The settings on record: 10 µM unless noted.
In test [5] the test system is NCI-H460 lung. The settings on record: 10 µM unless noted.
Test [6] concerns HOP-92 NSCLC. The settings on record: 10 µM unless noted.
The subject of test [7] is A549/ATCC NSCLC. The settings on record: 10 µM unless noted.
The test system of test [8] is 786-0 renal. The conditions noted are these: 10 µM unless noted.
For test [9], the system named is COLO 205 colon. The conditions noted are these: 10 µM unless noted.
In test [10] the test system is DU-145 prostate. The settings on record: 10 µM unless noted.
Test [11] deals with K-562 leukemia. The settings on record: 10 µM unless noted.
For test [12], the system named is MALME-3M melanoma. The settings on record: 10 µM unless noted.
Test [13] concerns MDA-MB-231 breast. The conditions noted are these: 10 µM unless noted.
For test [14], the system named is RXF 393 renal. The conditions noted are these: 10 µM unless noted.
The test system of test [15] is SF-268 CNS. The conditions noted are these: 10 µM unless noted.
Test [16] relates to SF-295 CNS. The settings on record: 10 µM unless noted.
Test [17] deals with SF-539 CNS. The conditions noted are these: 10 µM unless noted.
Test [18] has as its system M14 melanoma. The settings on record: 10 µM unless noted.
The test system of test [19] is UACC-257 melanoma. The conditions noted are these: 10 µM.
Test [20] concerns NCI-H522 lung. The conditions noted are these: 10 µM unless noted.

This is part of a sample that, as a whole, favours compounds with a hit. Of some 83,000 tested, about 20% had one in any assay.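 Growth was measured after 48 h exposure to one concentration of compound in 96-well plates. Values under 10 count as active.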 Values without a mark were called inactive. The source made the active and inactive calls.

In the case of `COc1ncc(-c2ccc3ncnc(Nc4cccc(Cl)c4)c3c2)cc1NS(=O)(=O)C1CC1`, the growth is 54.2% in [1]; 24.1% in test [2]; -5.8% (active) in [3]; 43.9% in test [4]; 28.3% in [5]; -7.31% (active) in [6]. Moreover, the growth was 26.3% in test [7]; 62.6% in test [8]; 31.4% in test [9]; 26% in test [10]; 60.5% in [11]; 15.9% in test [12]. Also, the growth is 37.9% in test [13]; 1.04% (active) in [14]; 43% in [15]; 34.2% in test [16]; 27% in test [17]; 56.6% in [18].

Consider `CC(=O)Nc1nc(C(=O)N2N=C(C)/C(=C/c3cccs3)C2=O)cs1`, for which the growth in [1] is 107%; in [2] it was 101%; in test [3], 95.4%; in test [4], 99.1%; in test [5], 107%; in test [6] it was 99.1%. Further, the growth in [7] is 101%; in [8], 102%; in test [9], 104%; in test [10], 99.4%; in test [11], 102%; in test [12], 86%. Besides, the growth was 111% in test [13]; 107% in test [15]; 106% in [16]; 103% in [17]; 91.7% in [19]; 101% in [18].

For the molecule `CCN1C(=O)/C(=c2\sc3n(c2=O)C2C(NN=3)N(CC)C(=S)N2CC)c2ccccc21` (centres undefined), the growth was 101% in test [1]; 92.3% in test [2]; 103% in [3]; 79.2% in test [4]; 107% in [5]; 99.2% in test [6]. Further, the growth in test [8] is 99.5%; in [9], 103%; in test [10], 115%; in test [11], 98%; in test [12], 93.2%; in [13], 96.3%. The growth was 90.2% in test [15], 100% in test [16], 96.3% in test [17] and 96.2% in test [18].

`CCCC(C(=O)OCC)C(C)OC(=O)OCC` (centres undefined): the growth in test [1] was 100%; in test [2], 101%; in test [3], 100%; in [4], 93.3%; in [5] it was 113%; in [6], 90.2%. The growth in test [7] is 104%; in test [8] it was 99.5%; in test [9], 103%; in [10], 106%; in [11], 81.6%; in [12], 85.9%. Also, the growth was 105% in [13]; 96.3% in test [14]; 96.9% in test [15]; 84.7% in [16]; 107% in [17]; 97.5% in [19]. Further, in test [18], the growth was 97.6%.

On to `O=[N+]([O-])c1cccc(-c2cc(-c3cc(Br)ccc3O)[nH]n2)c1`, for which the growth in [1] was 28.5%; in [2] it was 52.6%; in test [3] it was 24.4%; in [4], 25.2%; in [5], 7.48% (active); in test [6], 4.45% (active). Also, the growth in [7] is 21.7%; in test [8], 27.2%; in [9], 17.6%; in [10], 35.1%; in test [11] it was 12.4%; in test [12], 5.27% (active). The growth is 27% in test [13]; 58.1% in test [14]; 23.6% in [15]; 40.4% in [16]; 34% in [17]; 35.6% in test [18].

As to `O=C(COc1ccccc1)N1N=C(c2ccc(Cl)cc2)CC1c1c[nH]c2ccccc12` (centres undefined), the growth in [2] is 65.2%; in [3], 86.4%; in [4], 66.6%; in [5], 47.9%; in test [6], 62.1%; in [20], 73.9%. Besides, the growth in [7] was 58.4%; in test [8] it was 71%; in test [9], 86.9%; in [10], 92%; in [11], 71.2%; in test [12], 74.1%. Also, the growth was 47.7% in test [13]; 103% in [14]; 71.9% in [15]; 92.1% in test [16]; 87.1% in [17]; 89.1% in test [19]. The growth in [18] was 83.1%.

For `CC(C)(C)c1ccc(S(=O)(=O)Oc2ccc3c4c(c(=O)oc3c2)CCCCC4)cc1`, the growth is 43% in test [1]; 56.7% in [2]; 85.9% in [3]; 85.2% in test [4]; 43.2% in test [5]; 3.94% (active) in test [6]. Also, the growth is 59.3% in test [7]; 60.8% in test [8]; 37.4% in test [9]; 77.4% in test [10]; 38.5% in test [11]; 44% in test [12]. Also, the growth in test [13] is 80.2%; in test [14], 48.1%; in [15], 61.1%; in test [16], 2.71% (active); in test [17], 42.7%; in [19], 48.9%. Besides, in [18], the growth is 39.4%.

Take `CCNC(=O)CCCCC(=O)c1c(C)[nH]c(/C=C2\N=C(c3ccc[nH]3)C=C2OC)c1C`: the growth in test [1] is 35%; in [2], 65.7%; in [3] it was 37.9%; in [4], 42.7%; in test [5], -65.1% (active); in test [6], -71.6% (active). The growth in test [7] was 9.45% (active); in [8], -51.9% (active); in [9] it was 1.23% (active); in test [10] it was 2.48% (active); in test [11], 51.5%; in test [12] it was 51.6%. For the same molecule, the growth in test [13] is 0.721% (active); in test [14] it was -48% (active); in test [15] it was 27.2%; in test [16], -22.1% (active); in [17], 54.8%; in test [19] it was 54.6%. The growth in [18] was 5.27% (active).

`Cc1nc2sccn2c1-c1csc(Nc2ccccc2Cl)n1`: the growth in [1] is 38.2%; in [2], 57.7%; in test [3], 64.4%; in test [4], 54.2%; in test [5] it was 35.3%; in [6], 60.9%. Also, the growth in test [7] was 34.4%; in test [8], 55.3%; in test [9] it was 41.6%; in test [10] it was 68.2%; in test [11] it was 12.5%; in [12], 56.2%. The growth in [13] is 66.5%; in test [14], 67.2%; in test [15] it was 71.3%; in test [16], 36.2%; in test [17], 52%; in test [19] it was 46%. In addition, the growth in test [18] is 36.9%.

With `O=S(=O)(NCCCNc1cc(-c2cn(-c3ccccc3)nc2-c2cccc(O)c2)ccn1)c1cccc(F)c1`, the growth in [1] was 58.6%; in test [2], 46.4%; in [3], 57.9%; in test [4] it was 66.7%; in [5], 35.6%; in test [6], 26%. In addition, the growth in test [7] was 37%; in test [8] it was 13.1%; in test [9] it was -55.9% (active); in test [10] it was 59.4%; in [11], 1.85% (active); in test [12], 37.9%. Also, the growth in [13] was 7.26% (active); in test [14], 40.1%; in test [15], 60.7%; in test [16], 9.83% (active); in test [17], 45.1%; in test [18] it was 42.3%.

Turning to `O=C1c2ccccc2C(=O)c2c(N=Nc3sc(=O)[nH]c3S)cccc21`, the growth in test [1] is 96.3%; in [2] it was 110%; in [3] it was 99%; in test [4], 99.3%; in test [5], 95.9%; in test [6] it was 92.9%. Also, the growth is 98.1% in [7]; 107% in test [8]; 98.9% in test [9]; 103% in [10]; 78.5% in test [11]; 93.3% in [12]. The growth in test [13] is 97.1%; in test [14], 115%; in test [15], 97.3%; in test [16], 97.2%; in test [17], 107%; in test [19], 88.5%. The growth in [18] was 96.2%.

`COc1cc(C2C=C(C)N=C3SC=CN32)cc(OC)c1OC` (centres undefined): the growth is 108% in [1]; 103% in test [2]; 105% in test [3]; 106% in test [4]; 105% in [5]; 91.6% in [6]. For the same molecule, the growth in [7] was 107%; in [8], 113%; in test [9], 113%; in test [10], 112%; in test [11] it was 123%; in [12], 104%. The growth in test [13] is 100%; in test [15], 104%; in test [16], 108%; in test [17], 116%; in [19] it was 102%; in test [18], 107%.

`O=C1NCC(c2cc3ccccc3[nH]c2=O)Nc2ccccc21` (centres undefined): the growth in [1] was 97.4%; in [2], 98.4%; in [3], 100%; in test [4], 90.6%; in test [5], 105%; in test [6] it was 104%. For the same molecule, the growth in test [7] was 92.4%; in test [8], 100%; in [9], 107%; in test [10], 111%; in test [11] it was 90.2%; in test [12], 96.8%. Further, the growth in test [13] is 97.9%; in test [14], 90.7%; in [15], 99.9%; in [16] it was 106%; in [17], 96.5%; in test [18], 101%.

Take `CC/C=C\C/C=C\C[C@H](O)C/C=C1/C(=O)C=C[C@H]1C/C=C\CCC(=O)OC`: the growth was 54.3% [8.25 µM] in [1]; 69.9% [8.25 µM] in [2]; 90.2% [8.25 µM] in test [3]; 37.6% [8.25 µM] in test [4]; 90.2% [8.25 µM] in test [5]; 58.6% [8.25 µM] in test [6]. Also, the growth in test [7] is 53.4% [8.25 µM]; in test [8], 44.7% [8.25 µM]; in test [9] it was 0.861% [8.25 µM] (active); in test [10], 46% [8.25 µM]; in test [11], 5.45% [8.25 µM] (active); in test [12], 41.6% [8.25 µM]. The growth in test [13] is 21% [8.25 µM]; in test [14], 21.3% [8.25 µM]; in test [15], 20.6% [8.25 µM]; in test [16] it was 82.4% [8.25 µM]; in test [17] it was 17% [8.25 µM]; in test [18], 12.7% [8.25 µM].

Regarding `CCSc1nnc(Nc2ccc(C(C)C)cc2)s1`, the growth in [1] was 79.3%; in test [2], 75%; in test [3], 97.6%; in test [4], 91.5%; in [5], 97.5%; in [6], 92.7%. Moreover, the growth was 86.5% in test [7]; 86% in [8]; 86.9% in test [9]; 105% in test [10]; 51.8% in test [11]; 90.7% in [12]. Besides, the growth is 92.5% in test [13]; 28% in test [14]; 112% in test [15]; 91.1% in test [16]; 90.4% in test [17]; 95.7% in test [18].

Values taken from PubChem BioAssay (NCI).
